L3MBTL1 inh = qHTS Assay for the Inhibitors of L3MBTL1; Lethal(3)malignant brain tumor-like protein 1 (Homo sapiens), Q9Y468; AlphaScreen L3MBTL1–H3K9me1 peptide binding; Potency, µM (doses to about 57.1 µM), for the others: at the highest dose activity, negative = inhibition, usual class: inhibitors; 230,000 compounds, 0.66% hits; AID 485360, 2010; also: % is scaled to controls: 0 for no effect and ±100 for the full control effect; nearly all actives have a fitted effect of over 60% in size
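L3MBTL1 50 nM + b-AHA-H3(1-15)K9me1 75 nM, 30 min RT; compound added, 30 min RT; streptavidin donor/Ni-chelate acceptor beads 10 ug/mL each final, 30 min RT dark; AlphaScreen read.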
BAZ2B block = qHTS Assay for Inhibitors of BAZ2B | AID 504333, 2011 | Bromodomain adjacent to zinc finger domain protein 2B (Homo sapiens), Q9UIF8 | AlphaScreen BAZ2B-H3K14Ac peptide displacement | Potency, µM (series often up to 114 µM), for inactives: top-dose activity change, negative = inhibition, most hits filed as inhibitors | 360,000 compounds, 4.4% hits; also: % is scaled to controls: 0 for no effect and ±100 for the full control effect; nearly all actives have a fitted effect of over 60% in size
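AlphaScreen displacement: compounds (up to 110uM) incubated 30 min at room temperature with a preformed 50 nM BAZ2B/50 nM biotinylated H3K14Ac peptide complex in PBS pH 7.4 with Tween-20. Donor and acceptor beads at 10 ug/mL final added, 20 min light-protected before reading.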
HP1b binding inh = HTS for Inhibitors of HP1-beta Chromodomain Interactions with Methylated Histone Tails; Chromobox protein homolog 1 (Homo sapiens), P83916; AlphaScreen HP1-beta / biotin-H3K9me3 peptide binding; Potency, µM (series often up to 114 µM), without a hit: top-dose activity change, negative = inhibition, usual class: inhibitors; 390,000 compounds, 0.56% hits; AID 540317, 2011; also: nearly all actives have a fitted effect of over 70% in size
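Compound inhibition of the preformed complex between 50 nM HP1-beta and 50 nM biotinylated H3K9me3 peptide was read by AlphaScreen. Buffer was PBS pH 7.4 with 0.01% Tween-20. Incubations ran 30 min at room temperature, with 10 ug/mL donor/acceptor beads.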
G9a inh = qHTS Assay for Inhibitors of Histone Lysine Methyltransferase G9a. Potency, µM (series often up to 102 µM), for inactives: at the top dose activity, negative = inhibition, most hits filed as inhibitors. Histone-lysine N-methyltransferase EHMT2 (Homo sapiens), Q96KQ7. 350,000 compounds, 8.8% hits. G9a H3K9 monomethylation, AlphaScreen, 2 h; also: % is scaled to controls: 0 for no effect and ±100 for the full control effect; nearly all actives have a fitted effect of over 75% in size
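Methyltransferase reactions run at room temperature for 2 h (20 nM enzyme, 500 nM biotin-H3K9 peptide, 20 uM SAM) after a 15 min compound preincubation; product detected by AlphaScreen beads and anti-H3K9me1 antibody.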
JMJD2A Tudor inh = qHTS Assay for Inhibitors of JMJD2A-Tudor Domain | Lysine-specific demethylase 4A (Homo sapiens), O75164 | AlphaScreen JMJD2A-Tudor / H3K4me3 peptide binding | Potency, µM (doses to about 114 µM), inactives show top-dose activity change, negative = inhibition, most hits filed as inhibitors | 390,000 compounds, 4.4% hits; also: % is scaled to controls: 0 for no effect and ±100 for the full control effect; nearly all actives have a fitted effect of over 50% in size
Active calls of the source: *; ? = inconclusive; · = no result shown; [ ] = dose if it differs, or a comment. An excerpt weighted towards active compounds, which were near 11% of everything screened. Calls follow the shape of the dose curve; as a rule, active = well fitted inhibition curve with a large enough effect; inconclusive = small, poorly fitted or top-dose-only effect; inactive = no such curve, though single readings can be large or run the other way. Potency is read from the fitted curve at half-maximal effect.

SMILES	L3MBTL1 inh	BAZ2B block	HP1b binding inh	G9a inh	JMJD2A Tudor inh
O=C(CNCc1ccc(Cl)cc1)Nc1cc(S(=O)(=O)N2CCCC2)ccc1Cl	·	·	?	·	3.5µM*
COc1ccccc1NC(=O)Cn1c(=O)c(CNc2ccccc2)cc2cc(OC)c(OC)cc21	·	-18%	12%	?	-22%
CC/C(=C/c1sc2ccccc2[n+]1CC)SC	-3%	?	31%	-19%[59 µM]	25µM*
COc1ccc(C)cc1Nc1cc(C)nc(C)n1	·	-3%	58%	5%[59 µM]	2%
CCOCCCNC(=O)C1CCN(Cc2ccc(OCc3ccccc3)c(OC)c2)CC1	0%	-11%	10%	50µM*	?
O=C(O)c1cc(-c2ccc(/C=N/Nc3ccc(Cl)cc3)o2)ccc1Cl	-10%	-34%	-2%	?	?
Nc1nnc(N)c2ccccc12	-1%	-2%	6%	-4%	-19%
Cc1cccc(Cn2nnc3c2C(=O)c2ccccc2C3=O)c1	-19%[11.4 µM]	13µM*	-26%	?	-14%
CCCCNC(=O)C1CCN(Cc2ccc(OCc3ccccc3)c(OC)c2)CC1	0%	?	-21%	14µM*	22µM*
Cc1ccc(C(=O)NCCCn2ccnc2)cn1	·	50µM*	11%	-5%	5%
Cc1ccc(C)c(Cn2nnc(C(=O)NCc3ccccc3)c2N)c1	·	-18%	1%	-15%[59 µM]	-11%
CC(=O)NC1=C(Nc2ccc(N(C)C)cc2)C(=O)c2ccccc2C1=O	·	40µM*	?	32µM*	?
N#Cc1ccc(NC(=O)Cn2c3[n+](c4ccc(C(F)(F)F)cc42)CCCCC3)cc1	-3%[11.4 µM]	-13%	-8%	?	14µM*
O=C(CN1CCN(S(=O)(=O)c2ccc(F)c(Cl)c2)CC1)N1CCNC1=O	6%	-6%	21%	0%[59 µM]	40µM*
Cc1cc(=O)[nH]c2[nH][nH]c(=O)c12	·	·	8%	·	6.3µM*
COc1ccccc1-c1cc2nc(C)c(CCC(=O)NCCc3ccc(SC)cc3)c(C)n2n1	·	-12%	19%	-10%[59 µM]	-20%
Cc1oc(-c2cc(F)ccc2F)nc1CN(C)Cc1ccc2nccnc2c1	-2%	-10%	33%	5%	-2%[57.1 µM]
COc1ccc(OC)c(NC(=O)c2cc3c(n(-c4ccc(Cl)cc4)c2=O)CC(C)(C)CC3=O)c1	·	2%	13%	0%[59 µM]	-6%
CC12CCC=CC1C(c1ccc3ccccc3c1)N(Cc1ccccc1)C2=O (centres undefined)	·	·	22%	·	-21%
CCOC(=O)CSc1nc(-c2ccccc2)ns1	52%	193%	86%	8.9µM*	98%
Cc1ccc(C(=O)CC(C(=O)O)n2cccn2)cc1 (centres undefined)	8%	7%	34%	50µM*	-13%
Clc1cccc(/C(Cc2nc3ccccc3[nH]2)=N\Nc2ccccc2)c1	-18%	-36%	0%	6.3µM*	?
CCn1c(-c2cccn(Cc3ccccc3)c2=O)n[nH]c1=S	8%	-2%	18%	32µM*	?
CCc1ccccc1N(C)S(=O)(=O)c1ccc2c(c1)C(C)(C)C(=O)N2C	·	3%	17%	8%[59 µM]	7%
Clc1cccc(N/N=C/c2ccc(N3CCOCC3)cc2)c1	-14%	-8%[57.1 µM]	-3%	32µM*	?
SMILES	L3MBTL1 inh	BAZ2B block	HP1b binding inh	G9a inh	JMJD2A Tudor inh
CC1CC=CC2C1C(=O)N(Cc1ccccc1)C2c1ccc(-c2ccoc2)cc1F (centres undefined)	·	·	34%	·	-23%
Cc1c(C(=O)Nc2cccc(C(F)(F)F)c2)oc2ccc3c(c12)C(=O)CC(C)(C)O3	·	-12%	36%	8%[59 µM]	1%
CCC(C)(C)n1nnnc1C(c1cc2ccc(C)cc2[nH]c1=O)N(Cc1cccnc1)Cc1ccco1 (centres undefined)	-3%	?	-8%	50µM*	?
O=C(NCCCn1ccnc1)C(F)(F)C(F)(F)C(=O)NCCCn1ccnc1	?	20µM*	40%	14µM*	?
COC(C(=O)Nc1ccc(NC(=O)C(OC)c2ccccc2)cc1)c1ccccc1 (centres undefined)	5%	-10%	54%	50µM*	3%
COc1ccc(CN2CCN(c3ccccn3)CC2)c(OC)c1	0%	79µM*	?	?	1.6µM*
CCCN1C(=O)/C(=C\C=C2/Sc3ccccc3N2CCO)SC1=S	-4%	-28%	3%	?	-10%
N=c1n(CC(=O)c2ccc([N+](=O)[O-])cc2)c2ccccc2n1Cc1ccccc1	0%	?	6%	45µM*	-19%
COc1cc(C2C=C(C(=O)O)Nc3ncnn32)ccc1O (centres undefined)	·	-32%	27%	13µM*	79µM*
Cc1cccc(Nc2nc(N)c([N+](=O)[O-])c(NCc3ccccc3)n2)c1	?	?	?	-8%[12.7 µM]	?
O=C(O)CC(NS(=O)(=O)c1ccc(Br)cc1)c1ccco1 (centres undefined)	-2%	0%	16%	79µM*	-11%
Cc1cccc(Nc2cc(C)c3c(O)cccc3n2)c1C	-10%	40µM*	-3%	50µM*	45µM*
COc1ccccc1CNc1cc(-c2ccccc2Cl)ncn1	·	·	·	1%[0.501 µM]	·
Cc1[nH]c(=S)[nH]c(=O)c1Cc1ccccc1	1%	2%	36%	50µM*	-23%
Cc1ccc(C(=O)NCC(C)NC(=O)c2ccc(C)c([N+](=O)[O-])c2)cc1[N+](=O)[O-] (centres undefined)	·	·	9%	·	-29%
CCOC(=O)c1cc(-c2ccccc2)n(-c2cccc(C(=O)N(CC)c3ccccc3)c2)c1C	·	10µM*	-10%	?	?
CCn1ccc2cc(S(=O)(=O)N3CCC(C(=O)NCCOC)CC3)ccc21	·	-2%	27%[57 µM]	0%[59 µM]	0%
CCOc1ccc(C(=O)C(c2ccccc2)N2CCOCC2)cc1 (centres undefined)	-1%	-7%	48%	6%[59 µM]	-18%
CCOc1ccccc1N(C)C(=O)Cn1cnc2onc(-c3ccc(F)cc3)c2c1=O	·	12%[57.1 µM]	30%	-17%[59 µM]	-7%
Cc1ccc(-c2cc3c(N4CCN(c5cc(C)ccc5C)CC4)nccn3n2)cc1	·	?	-17%	?	-25%
